Compound activity from PubChem BioAssay.
This is a sample that favours compounds with a hit; in the whole collection about 1.3% have one here.
PREPL inh: PREPL enzyme inhibitors, primary screen, biochemical, fluorescence polarization | 0.68% of 320,000 active | inhibition, % at 5.96 µM | recombinant PREPL, fluorescence polarization activity-based probe; in the data active = inhibition above about 43%
LYPLA1 counter: LYPLA1 inhibitors, primary screen, counter-screen for PME1 inhibitor project, biochemical, fluorescence polarization, FP-Rh probe ABPP | recombinant LYPLA1 | AID 2174, 2009 | inhibition, % at 5.9 µM | Acyl-protein thioesterase 1 (Homo sapiens), O75608 | 0.16% of 320,000 active;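 active = inhibition above the mean of all tested compounds plus 3 SD, set per campaign, cut at about 14% in these data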;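 note: inhibitors block serine hydrolase probe labeling of LYPLA1 so polarization falls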
Target sequence (O75608 whole entry, looked up): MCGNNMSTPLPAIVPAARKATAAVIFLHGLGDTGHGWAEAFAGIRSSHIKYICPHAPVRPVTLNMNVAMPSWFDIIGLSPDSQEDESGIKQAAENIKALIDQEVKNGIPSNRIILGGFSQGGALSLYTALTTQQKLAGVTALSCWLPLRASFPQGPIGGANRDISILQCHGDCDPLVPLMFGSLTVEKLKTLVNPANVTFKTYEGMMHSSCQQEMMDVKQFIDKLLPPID
PME-1 inh: PME-1 inhibitors via competitive probe labeling, primary screen, biochemical, fluorescence polarization, FP-Rh probe, HTS. Protein phosphatase methylesterase 1 (Homo sapiens), Q9Y570. recombinant PME-1. inhibition, % at 5.9 µM. 0.53% of 320,000 active. AID 2130, 2009;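 active = inhibition above the campaign mean of all compounds plus 3 SD, cut at about 26% in these data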;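 note: competitive labeling of PME-1 active site by serine hydrolase directed probe; inhibitors block probe labeling so polarization falls and inhibition rises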
Target sequence (Q9Y570 whole entry, looked up): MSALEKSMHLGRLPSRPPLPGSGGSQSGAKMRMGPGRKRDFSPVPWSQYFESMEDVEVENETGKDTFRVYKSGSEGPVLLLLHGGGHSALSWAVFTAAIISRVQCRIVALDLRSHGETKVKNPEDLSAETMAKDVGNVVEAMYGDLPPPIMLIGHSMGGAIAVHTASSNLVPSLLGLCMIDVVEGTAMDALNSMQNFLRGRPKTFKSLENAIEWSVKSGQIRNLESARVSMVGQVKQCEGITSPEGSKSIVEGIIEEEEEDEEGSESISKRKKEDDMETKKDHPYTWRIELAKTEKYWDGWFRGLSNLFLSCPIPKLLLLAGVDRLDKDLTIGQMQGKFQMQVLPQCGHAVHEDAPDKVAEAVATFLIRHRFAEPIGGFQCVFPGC
Fam108B counter: mouse Fam108B serine hydrolase inhibitors, primary screen, counter-screen for RBBP9 inhibitor project, biochemical, fluorescence polarization; recombinant Fam108B, FP-Rh probe fluorescence polarization; inhibition, % at 9.51 µM; 0.33% of 300,000 active; AID 1947, 2009;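 active = inhibition above the screen mean inhibition plus 3 SD, computed separately per campaign, cut at about 18% in these data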;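 note: inhibitors lower polarization as less probe binds the enzyme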
LYPLA2 counter: LYPLA2 inhibitors, primary screen, counter-screen for PME1 inhibitor project, biochemical, fluorescence polarization, FP-Rh probe ABPP. Acyl-protein thioesterase 2 (Homo sapiens), O95372. inhibition, % at 5.9 µM. recombinant LYPLA2. 0.38% of 320,000 active;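 active = inhibition above the screen-wide mean plus 3 SD, limit set per campaign, cut at about 26% in these data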
A number is an active result; - = inactive; . = not tested or not shown.

SMILES | PREPL inh | LYPLA1 counter | PME-1 inh | Fam108B counter | LYPLA2 counter
CC1CCCC(NC(=O)Cn2cc(Br)ccc2=O)C1C (configuration not stated) | - | . | . | . | .
Cc1ccc(NS(=O)(=O)c2ccc3c(c2)C(=O)c2ccccc2C3=O)c(C)c1 | - | - | 31.7 | - | -
COc1ccccc1/C=C/C=N/n1c(-c2cc(-c3ccccc3)n[nH]2)n[nH]c1=S | - | - | 26.8 | - | -
CCN(CC)S(=O)(=O)c1ccc(C)c(NC(=O)COC(=O)c2ccc(C)c(S(=O)(=O)N3CCOCC3)c2)c1 | - | - | 51 | - | -
C=CCn1c(C)cc(-c2csc(N)n2)c1C | 49 | - | - | - | -
Cc1noc(C)c1CSc1nc2ccccc2nc1NS(=O)(=O)c1ccc(Cl)cc1 | - | - | 27.4 | - | -
COc1ccc(-c2cc(C(=O)O)c3c(C)nn(-c4ccccn4)c3n2)cc1 | - | - | - | - | -
CCCOP(=O)(c1ccc(N(C)C)cc1)C(O)c1ccc(Br)cc1 (configuration not stated) | - | - | - | - | -
CS(=O)(=O)c1ccc(N2CCN(c3ccccn3)CC2)c([N+](=O)[O-])c1 | - | - | - | - | -
N=c1oc2cc(O)ccc2cc1C(=O)Nc1nc2ccccc2s1 | - | - | 30 | - | -
Cc1cc(C)c(NC(=S)N(CCCN2CCN(C)CC2)Cc2cccs2)c(C)c1 | - | - | - | - | -
N#Cc1c(N)n(CCOC(=O)c2cccc([N+](=O)[O-])c2)c2nc3ccccc3nc12 | - | - | 31.1 | - | -
CC(Oc1cccc(Cl)c1)C(=O)N(C)CC(=O)Nc1ccc(N2CCOCC2)cc1 (configuration not stated) | - | - | - | - | -
COc1cccc(C(C)NC(=O)c2ccncc2)c1 (configuration not stated) | - | - | - | - | -
O=C(O[C@@H]1OC2COC(=O)c3cc(O)c(O)c(O)c3-c3c(cc(O)c(O)c3O)C(=O)O[C@@H]([C@H]1O)[C@@H]2O)c1cc(O)c(O)c(O)c1 | 54 | - | - | - | -
COc1cc(/C=C/c2ccc3cccc(O)c3n2)c(Br)cc1O | - | - | 28 | - | -
CCN(CC)C(=S)Sc1c(-c2ccccc2)c2cc(Cl)ccc2[nH]c1=O | - | - | 35 | - | -
COC(=O)c1ccccc1C(=O)c1ccc2c(c1)NC(=O)CO2 | - | - | 39 | - | -
COc1ccc(NC(=S)N2CCCN(Cc3cc(C)ccc3C)C2)cc1 | - | - | - | - | -
O=C(C1=C[C@H](c2ccc3c(c2)OCO3)C[C@H](OCCCCO)O1)N1CCN(Cc2ccc3c(c2)OCO3)CC1 | - | - | - | - | -
CCCN(CCC)CCCNC(=O)c1cn(CC)c2ccc(S(=O)(=O)N(C)C3CCCCC3)cc2c1=O | - | - | 49 | - | -
O=C(CSc1nc(O)cc(=O)n1-c1ccccc1)Nc1ccc(Br)cn1 | - | - | - | - | -
Cn1c(/C=N/Nc2nc3ccccc3[nH]2)nc2ccccc21 | - | - | 47.8 | - | -
CCOC(=O)c1[nH]c(C)c(C(=O)OCC(=O)N2CC(=O)Nc3ccccc32)c1C | - | - | - | - | -
COc1ccccc1-c1nnc(Nc2nc3c(OC)cccc3s2)o1 | - | - | 31 | - | -
SMILES | PREPL inh | LYPLA1 counter | PME-1 inh | Fam108B counter | LYPLA2 counter
CCC(=NCc1ccc(Cl)c(Cl)c1)c1nc(-c2ccco2)oc1O | 73.9 | - | - | - | -
COc1cccc(CC(=O)N2CCC(n3nccc3NC(=O)C3CCOC3)CC2)c1 (configuration not stated) | - | - | - | - | -
O=C(C[n+]1ccc(C(=O)N/N=C/c2ccc(OCc3ccccc3)cc2)cc1)c1ccccc1 | 50.4 | - | - | - | -
CCOc1cc(/C=C2\N=C(SCC)SC2=O)cc([N+](=O)[O-])c1OC(C)=O | - | - | 35 | - | -
C[C@H]1c2cccc(O)c2C(O)=C2C(=O)[C@]3(O)C(O)=C(C(N)=O)C(=O)[C@@H](N(C)C)C3[C@@H](O)C21 (some centres not stated) | - | - | - | - | -
O=C1c2c(O)cc(O)cc2O[C@H](c2ccc(O)c(O)c2)[C@H]1O | - | - | - | - | 36
S=C(Nc1ccc2nccnc2c1)N1CCOCC1 | - | - | - | - | -
N#Cc1c(N)n(CCOC(=O)c2cccc(Br)c2)c2nc3ccccc3nc12 | - | - | - | - | -
COc1ccccc1N(CC(=O)NCc1ccccc1C)S(=O)(=O)c1ccc(C)cc1 | - | - | - | - | -
COc1cccc2sc(Nc3nnc(-c4ccccc4Cl)o3)nc12 | - | - | - | - | -
O=C(c1ccc2oc(CCCc3ccccc3)nc2c1)N1CCCC(CCCO)C1 (configuration not stated) | - | - | 42.0 | - | -
Cc1ccc(SCc2nc3ccccc3n2CC(=O)Nc2ccccc2)cc1 | 53 | - | - | - | -
Cc1cc2c(NC(=O)CC(C)(C)CC(=O)O)cccc2nn1 | - | - | - | - | -
CCN(CC)S(=O)(=O)c1ccc(Cl)c(NC(=O)COC(=O)c2cccn2C)c1 | - | - | 33 | - | -
CCN1C(=O)N(CC)C2C1N(CO)C(=O)N2CO (configuration not stated) | - | - | - | - | -
COCCn1c(C)cc(C(=O)COC(=O)c2ccc(Cl)c(S(N)(=O)=O)c2)c1C | - | - | - | 25.1 | -
O=C(/C=C/c1ccccc1)c1ccc2c(c1)OCO2 | - | - | - | - | -
COC(=O)/C(=C(O)\C=C\c1ccccc1[N+](=O)[O-])c1nc2ccccc2[nH]1 | - | - | 29 | - | -
O=C1CC(N(O)c2ccccc2)C(=O)N1c1cc(Cl)cc(Cl)c1 (configuration not stated) | - | - | 34 | - | -
Cc1nc(C(=O)NC2CCCCC2)sc1C1(C)CC(c2cccnc2)=NO1 (configuration not stated) | - | - | - | - | 26.2
Cc1cccc(NC(=O)C2(c3cccs3)CCOCC2)n1 | - | - | - | - | -
CC(=O)Nc1ccc(Nc2cc(C)nc3c(-c4ccccc4)cnn23)cc1 | - | - | - | - | -
CCN(CC)S(=O)(=O)c1ccc(Cl)c(NC(=O)COC(=O)c2ccc(O)cc2)c1 | - | - | 29 | - | -
CC1=Nc2ccccc2/C1=C/c1nc(-c2ccc(C)s2)oc1O | - | - | - | - | -
O=C(COC(=O)C12CC3CC(CC(Cl)(C3)C1)C2)Nc1ccccc1 | - | . | . | . | .
COc1ccccc1NS(=O)(=O)c1cccc(-n2c(O)c(C=Nc3ccccc3C(=O)O)c3ccccc3c2=O)c1 | - | - | 82 | - | -
